# From PubChem BioAssay
# EP2 modulator = modulates human prostaglandin E2 receptor EP2 signaling; P43116; EP2-expressing cells, cAMP HTRF FRET, PGE2 co-stimulation; induction, % at 25 µM; hit rate 0.83% among 260,000; AID 940;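 active = compounds whose cAMP rise, as percent of the full-agonist control response, exceeds 60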;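 also: rat C6 glioma line stably carrying human EP2 under a CMV promoter; the protocol text gives 20 µM as final concentration; 100% = response of wells given 1 µM PGE2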
# Target sequence (P43116 whole entry, looked up): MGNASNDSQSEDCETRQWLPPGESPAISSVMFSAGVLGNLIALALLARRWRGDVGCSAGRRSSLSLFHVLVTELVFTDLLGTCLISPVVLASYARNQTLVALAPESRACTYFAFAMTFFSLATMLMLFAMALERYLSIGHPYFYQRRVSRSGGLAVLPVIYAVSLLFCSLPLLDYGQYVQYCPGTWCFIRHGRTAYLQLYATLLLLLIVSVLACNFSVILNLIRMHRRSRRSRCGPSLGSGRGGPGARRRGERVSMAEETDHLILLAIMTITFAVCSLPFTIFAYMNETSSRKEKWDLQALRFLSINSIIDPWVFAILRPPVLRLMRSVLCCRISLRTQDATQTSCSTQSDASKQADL
# EP2 antag = inhibitors of human EP2 prostaglandin E2 receptor; C6 glioma cells expressing human EP2, cAMP TR-FRET; cells stimulated with saturating PGE2; inhibition, % at 25 µM; P43116; hit rate 0.52% among 260,000;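 active = percent inhibition above 40 after rounding to a whole number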;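 also: rat C6 glioma host cells with rolipram phosphodiesterase inhibitor present; the protocol text gives 20 µM as final concentration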
# S1P3 antag-1 = antagonists of human S1P3 receptor; AID 485; CHO S1P3 NFAT-BLA reporter, FRET fluorescence, antagonist mode; hit rate 0.27% among 170,000; inhibition, % at 4.98 µM; Q99500;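 active = inhibition above the plate cutoff, the mean inhibition of test wells on that plate plus 3 SD, cut at about 28% in these data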;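 also: cells challenged with S1P at its EC80 of 0.8 µM; blue over green emission ratio from cleaved BLA substrate after 4 h stimulation; 0% = S1P-stimulated wells and 100% = unstimulated DMSO-only wells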
# S1P4 agonist = human S1P4 receptor agonism. S1P4-expressing cell line, agonist reporter assay. activation, % at 4.98 µM. hit rate 0.35% among 220,000. AID 1509. O95977; in the data active = activation above about 11%;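 also: 0% = DMSO vehicle and 100% = reference agonist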
# S1P4 antag = antagonists of human S1P4 receptor; hit rate 0.26% among 220,000; inhibition, % at 4.98 µM; AID 1510; S1P4-expressing cells, antagonist mode, reporter read-out; O95977; in the data active = inhibition above about 29%;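 also: 0% = wells stimulated with agonist and 100% = vehicle wells without agonist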
# S1P3 antag-2 = human S1P3 receptor antagonism, confirmation. shares compounds with S1P3 antag-1. inhibition, % at 4.98 µM. CHO S1P3 NFAT-BLA reporter, FRET, antagonist mode. hit rate 30% among 240. AID 1429;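 active = inhibition above the hit threshold that was computed for the earlier primary screen, cut at about 30% in these data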;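 also: 0% = S1P-stimulated wells and 100% = unstimulated DMSO-only wells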
# * hit, by the source's call; / = no result shown; ! = not active in a repeat. This is a sample that favours compounds with a hit; in the whole collection about 2% have one here.
SMILES,EP2 modulator,EP2 antag,S1P3 antag-1,S1P4 agonist,S1P4 antag,others
COc1ccc(-n2nnnc2SCC(=O)c2ccc(C)cc2)cc1,-65,15,/,/,/,
Cc1ccc(NC(=O)C(C)c2ccc([N+](=O)[O-])cc2)cc1Cl (centres undefined),-6,12,49*,0,11,S1P3 antag-2=48*
CCC(C)(C)n1nnnc1CN(Cc1ccco1)Cc1cc2cc3c(cc2[nH]c1=O)OCCO3,12,7,/,/,/,
Cc1ccc(NC(=O)C(OC(=O)c2ccccc2Cl)c2ccccc2)cc1Cl (centres undefined),8,6,29*,2,-16,S1P3 antag-2=40*
COc1ccc(C(=O)NCc2ccc(-n3cccc3)cc2)cc1OC,-49,13,41*,1,-2,S1P3 antag-2=-15
CNc1nc(Nc2ccccc2)nc(OCC(F)(F)F)n1,21,4,39*,-1,-6,S1P3 antag-2=-5
O=C(NCc1ccco1)C(=S)N1CCCCC1,13,13,28*,2,3,S1P3 antag-2=-10
Cc1ccc(S(=O)(=O)N2CCn3c2nc2ccccc23)cc1,-17,11,/,/,/,
O=C(Cc1cccs1)Nc1ccon1,6,2,94*,1,1,
CCOC(=O)c1cc(C(C)=O)n2ccccc12,22,7,/,2,0,
C1=C(CCNc2ncnc3c2[nH]c2ccccc23)CCCC1,-13,18,41*,3,-14,S1P3 antag-2=28
Cc1c(Cl)cn2c(=O)cc(CN(C)Cc3nc4ccccc4c(=O)[nH]3)nc2c1Cl,3,-1,34*,1,-14,S1P3 antag-2=-14
CCOCc1c(C(=O)NC2=Nc3ccccc3NC(CC)=C2C(=O)OCC)oc2ccccc12,39,11,-5,0,18,
O=C(O)c1ccc(-c2ccc(/C=N/Nc3ccc([N+](=O)[O-])cc3)o2)cc1,-79,46*,29*,3,6,S1P3 antag-2=-1
CCCc1cc(=O)n2[nH]c(NCc3ccccc3Cl)nc2n1,29,11,-31,0,4,
Cc1nn(CC(=O)N2CCCCCC2)c(=O)c2cc3ccsc3n12,-6,/,/,/,/,
O=c1c2ccccc2sn1-c1ccc(S(=O)(=O)N2CCCC2)cc1,-29,2,-6,2,-22,
COc1ccc(OC)c(Nc2ccc(Nc3cc(OC)ccc3OC)nn2)c1,-20,1,31*,0,-1,S1P3 antag-2=13
CC1(C)Cc2cccc(C(=O)Nc3ccc(F)cc3F)c2O1,82*,4,-8,-1,8,
CCc1ccc(NC(=O)C(CC)c2ccccc2)cc1 (centres undefined),-55,17,29*,-1,-10,S1P3 antag-2=22
S=c1[nH]ccn1-c1ccccc1Cl,-3,2,73*!,0,-3,S1P3 antag-2=-13
C[N+](C)(C)CCCSc1nc2ccccc2[nH]1,21,42*,/,/,/,
COc1ccc(C)cc1NC(=O)CSc1nc(C2CC2)nc2sc3c(c12)CCCC3,41,6,/,/,/,
CS(=O)(=O)N1CCc2cc(C(=O)N3CCC4(CC3)NC(=O)c3ccccc3O4)ccc21,-42,2,/,/,/,
Cc1nnc(SCC(=O)c2ccc(Br)cc2)s1,-4,1,0,1,-8,
SMILES,EP2 modulator,EP2 antag,S1P3 antag-1,S1P4 agonist,S1P4 antag,others
O=C1c2ccccc2C(=O)N1c1cccc(-c2nc3ccccc3o2)c1,28,13,7,1,7,
Cc1cccc(Nc2sc(C(=O)c3cc4cc(Cl)ccc4o3)c(N)c2C#N)c1,18,6,28*,0,-1,S1P3 antag-2=2
CCOc1ccc(S(=O)(=O)N(C)C)cc1-c1nc2c(C(C)(C)C)nn(C)c2c(=O)[nH]1,14,36,/,0,-4,
O=C1S/C(=C/c2ccccc2)C(=O)N1CC(O)Cn1c2ccccc2c2ccccc21 (centres undefined),11,5,40*,0,-9,S1P3 antag-2=-18
Cc1ccc2cc3c(cc2c1)C[N+]1(CCOCC1)C3,-28,4,/,/,/,
Nc1ccc(N(CCO)CCO)cc1,21,12,-6,3,-5,
CCOC(=O)c1sc(Nc2ccc(C)cc2C)nc1C,64*,9,/,0,0,
Cc1ccc(Nc2nc(NCC3CCCO3)nc(N)c2[N+](=O)[O-])cc1 (centres undefined),30,7,4,-1,-20,
CC(C)c1nc2sc3c(=O)[nH]cnc3c2c2c1CCCC2,43,9,7,1,-6,
Cc1nc(SCc2ccccc2)nc2c1CCCC2,54,13,/,/,/,
CC1C(c2ccccc2)N(C)C(c2ccccc2)CC1(O)c1ccc(F)cc1 (centres undefined),21,12,31*,-3,6,S1P3 antag-2=48*
O=C(Nc1ccc2ccccc2c1)C(c1ccccc1)C1CCCC1 (centres undefined),24,2,55*,0,1,S1P3 antag-2=66*
CCCCNC(=O)COC(=O)c1c2c(nc3ccccc13)/C(=C/c1cccs1)CC2,8,6,37*,2,-27,S1P3 antag-2=25
O=C(Nc1ccc(F)cc1F)c1c(C(F)(F)F)ccnc1Oc1ccc(Cl)cc1,19,19,44*,-2,-1,S1P3 antag-2=55*
CCc1cc2c(C)ccc(C)c2nc1SCC(=O)N1CCOCC1,25,10,/,/,/,
COC(=O)CC1C(=O)NCCN1Cc1cn(CC(=O)NC(C)C)c2ccccc12 (centres undefined),-52,6,/,/,/,
Cc1nn(C)c(C)c1CN(Cc1nc(CCC(C)C)no1)C(C)C,-34,10,32*,-1,-4,S1P3 antag-2=13
COc1cccc(C(C(=O)NC2CCCC2)N(C(=O)c2ccco2)c2ccc3c(c2)OCO3)c1OC (centres undefined),2,8,/,/,/,
CC(C)CNC(=O)c1cccc(NC(=O)Cc2ccc(Br)cc2)c1,-1,1,30*,0,-14,S1P3 antag-2=-14
CCOC(=O)N1CCC(N(CCN(C)C)C(=S)Nc2cc(Cl)cc(Cl)c2)CC1,28,9,29*,1,2,S1P3 antag-2=9
OCCNCCCOc1cc(Cl)ccc1Cl,-29,10,36*,2,2,S1P3 antag-2=-9
C=CCn1c(O)c(C=Nc2ccc(CN3CCCCC3)cc2)c(=O)[nH]c1=S,9,2,42*,0,-18,S1P3 antag-2=-6
CC(c1cccc(F)c1)n1cc(C(=O)NCc2cccnc2)nn1 (centres undefined),-12,/,/,/,/,
O=C1COc2ccc(N3C(=O)C=CC3=O)cc2N1,-34,46*,8,1,-8,
COc1ccc2cc(CN(CCCO)C(=S)NCCCN(C)C)c(=O)[nH]c2c1,-5,5,/,/,/,
O=C(N/N=C/c1ccc(-c2ccc([N+](=O)[O-])cc2)o1)[C@H]1C[C@@H]1c1ccccc1,-31,2,45*,0,0,S1P3 antag-2=63*
CCn1c(=S)[nH]c2scc(-c3cccs3)c2c1=O,-17,70*,-37,-1,-12,
COc1ccc(OC)c(S(=O)(=O)Nc2ccc(O)c3ccccc23)c1,-27,42*,-25,1,-2,
COc1cnc(-c2ccccn2)nc1Oc1ccc(F)cc1F,-1,7,29*,1,9,S1P3 antag-2=-4
COc1ccc2[nH]c(CN3CCc4c(nc(N5CCCC5)[nH]c4=O)C3)c(C)c2c1,-5,/,/,/,/,
